Measurements from PubChem BioAssay (Tox21).
Records with an inconclusive call do not appear. The source made the active and inactive calls. Unless noted, the call rests on the fitted dose curve; in most records, active means well fitted curve in the direction sought with a large enough effect in the repeat runs; inconclusive means weak or mixed curves; inactive means no such curve, though single readings can be large; an effect the other way counts as inactive or inconclusive.

Legend:
[1] = target: Retinoic acid receptor RXR-alpha (Homo sapiens) (UniProt P19793); experiment: qHTS assay to identify small molecule agonists of the RXR signaling pathway (AID 1159527; calls by dose curve; further: nearly all actives have a fitted effect of over 35% in size)
Procedure, shortened: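 Agonist-mode beta-lactamase reporter assay: HEK 293T RXR-alpha-UAS-bla cells treated 16 hr at 37 C with compounds, 9-cis retinoic acid as positive control. LiveBLAzer FRET substrate, 405 nm excitation, 460/530 nm emission.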

[2] = qHTS assay to identify small molecule agonists of the RXR signaling pathway - cell viability counter screen (AID 1159529); further: series mostly up to about 77 µM; nearly all actives have a fitted effect of over 50% in size
Procedure, shortened: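 CellTiter-Glo luminescence gave viability in the wells also read for beta-lactamase. Cells (RXR-alpha-UAS-bla HEK 293T, 2% charcoal-stripped FBS medium) had 5 hr plating, then 16 hr compound exposure at 37 C; tetraoctyl ammonium bromide served as positive control.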

[3] = qHTS assay to identify small molecule antagonists of the retinoid acid receptor (RAR) signaling pathway - cell viability counter screen (AID 1159551); further: nearly all actives have a fitted effect of over 35% in size
Procedure, shortened: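 Luminescent ATP quantitation (CellTiter-Glo) gave cell viability in C3RL4 cells exposed to test chemicals for 6 h at 37 C alongside 1 uM final retinol.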

[4] = qHTS assay to identify small molecule antagonists of the retinoic acid receptor (RAR) signaling pathway (AID 1159552; further: nearly all actives have a fitted effect of over 50% in size)
Procedure, shortened: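 Luminescent RARE reporter read-out in C3RL4 cells: 6 hr co-treatment at 37 C of test compounds with retinol at 1 uM final. Cells plated overnight beforehand; luciferase reagent incubated 30 min at room temperature before reading.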

[5] = qHTS assay to identify small molecule agonists of the retinoic acid receptor (RAR) signaling pathway (AID 1159553)
Procedure, shortened: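 Luminescence from a RARE-driven luciferase reporter in C3RL4 cells served as the read-out, measured after 30 min with detection reagent at room temperature. Compounds in DMSO were applied for 6 hr at 37 C following overnight seeding.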

[6] = qHTS assay to identify small molecule antagonists of the estrogen related receptor (ERR) signaling pathway from Tox21 library - cell viability counter screen (AID 1224834); further: nearly all actives have a fitted effect of over 30% in size
Procedure, shortened: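 Fluorescence from CellTiter-Fluor gives the viability read-out, taken 30 min after reagent addition. Before that, ERR cells seeded 6 h earlier were incubated with compounds for 17.5 h at 37 C.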

[7] = target: Luciferin 4-monooxygenase (Photinus pyralis) (UniProt P08659); experiment: qHTS assay to identify small molecule inhibitors of firefly luciferase (AID 1224835); further: series mostly up to about 120 µM; nearly all actives have a fitted effect of over 25% in size
Procedure, shortened: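 Biochemical qHTS: compounds run as interplate titrations against purified firefly enzyme, with D-luciferin and ATP each at its KM concentration. Light output recorded by CCD imaging.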

[8] = qHTS assay to identify small molecule agonists of the constitutive androstane receptor (CAR) signaling pathway - cell viability counter screen (AID 1224836); further: series mostly up to about 92 µM; nearly all actives have a fitted effect of over 45% in size
Procedure, shortened: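 Cell viability multiplexed with the CAR agonist screen: CellTiter-Fluor fluorescence after 23 hr at 37 C. HepG2-CYP2B6-hCAR cells got compounds at 15 concentrations with PK11195 at 0.75 uM final.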

[9] = qHTS assay to identify small molecule antagonists of the constitutive androstane receptor (CAR) signaling pathway - cell viability counter screen (AID 1224837); further: series mostly up to about 92 µM; nearly all actives have a fitted effect of over 45% in size
Procedure, shortened: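 HepG2-CYP2B6-hCAR cells, 2500/well, 4 hr pre-incubation; compound titration, 15 conc.; CITCO 50 nM final; 23 hr, 37 C/5% CO2; CellTiter-Fluor, fluorescence intensity.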

[10] = target: Nuclear receptor subfamily 1 group I member 3 (Homo sapiens) (UniProt Q14994); experiment: qHTS assay to identify small molecule antagonists of the constitutive androstane receptor (CAR) signaling pathway (AID 1224838);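 further: HepG2 cells stably expressing hCAR with CYP2B6 luciferase reporter stimulated by CITCO; nearly all actives have a fitted effect of over 40% in size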
Procedure, shortened: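 HepG2-CYP2B6-hCAR cells; 4 h pre-incubation; cpd (15 conc) + CITCO 50 nM final; 24 h, 37 C/5% CO2; ONE-Glo, luminescence.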

[11] = target: Nuclear receptor subfamily 1 group I member 3 (Homo sapiens) (UniProt Q14994); experiment: qHTS assay to identify small molecule agonists of the constitutive androstane receptor (CAR) signaling pathway (AID 1224839);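 further: HepG2 cells stably carrying human CAR and a CYP2B6 luciferase reporter; series mostly up to about 92 µM; nearly all actives have a fitted effect of over 15% in size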
Procedure, shortened: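 Luminescent ONE-Glo read-out after 24 hr, 37 C exposure of double-stable HepG2-CYP2B6-hCAR reporter cells to a 15-point compound series, in the presence of 0.75 uM PK11195 (final).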

[12] = qHTS assay to identify small molecule antagonists of the estrogen related receptor signaling pathway with the pleiotropic PPARgamma coactivator (PGC) from Tox21 10K library - cell viability counter screen (AID 1224840; active means well fitted cell-killing curve with a large enough effect in the repeat runs, not every such curve was filed as active; further: nearly all actives have a fitted effect of over 40% in size)
Procedure, shortened: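 PGC/ERR cells, 2,000/well; 6 h pre-incubation 37 C/5% CO2; cpd in DMSO via pin tool; 17.5 h 37 C; CellTiter-Fluor, 30 min; fluorescence.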

[13] = qHTS assay to identify small molecule antagonists of the estrogen related receptor signaling pathway with the pleiotropic PPARgamma coactivator (PGC) from Tox21 10K library (AID 1224841; call rule not given here; further: series mostly up to about 92 µM; actives are mostly falling curves and most rising ones were filed inactive; nearly all actives have a fitted effect of over 50% in size)
Procedure, shortened: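 PGC/ERR cell line, 2,000 cells/well; 6 h pre-incubation 37 C/5% CO2; compounds (DMSO) pinned in; 18 h, 37 C; One-Glo, 30 min RT; luminescence.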

[14] = qHTS assay to identify small molecule agonists of the estrogen related receptor signaling pathway with the pleiotropic PPARgamma coactivator (PGC) from Tox21 10K library (AID 1224842); further: nearly all actives have a fitted effect of over 15% in size
Procedure, shortened: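 PGC/ERR reporter cell line, 2,000 cells per well, incubated 6 h at 37 C before 23 nL compound in DMSO was added. After 18 h at 37 C, One-Glo luminescence read following 30 min at room temperature.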
On the % scale 0 is the no-effect control and ±100 the full control effect.

Nuclear receptor subfamily 1 group I member 3 (Homo sapiens), sequence (Q14994 whole entry, looked up): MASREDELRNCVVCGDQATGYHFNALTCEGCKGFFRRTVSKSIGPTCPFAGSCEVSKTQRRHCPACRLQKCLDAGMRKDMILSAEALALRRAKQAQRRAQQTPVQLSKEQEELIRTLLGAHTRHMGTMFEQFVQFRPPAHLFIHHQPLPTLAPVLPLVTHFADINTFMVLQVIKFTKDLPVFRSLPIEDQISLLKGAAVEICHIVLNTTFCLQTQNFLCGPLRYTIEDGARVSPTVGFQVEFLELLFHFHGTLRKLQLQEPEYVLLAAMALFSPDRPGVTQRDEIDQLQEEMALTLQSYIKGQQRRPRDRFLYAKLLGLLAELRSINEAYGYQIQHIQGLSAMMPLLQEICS
Luciferin 4-monooxygenase (Photinus pyralis), sequence (P08659 whole entry, looked up): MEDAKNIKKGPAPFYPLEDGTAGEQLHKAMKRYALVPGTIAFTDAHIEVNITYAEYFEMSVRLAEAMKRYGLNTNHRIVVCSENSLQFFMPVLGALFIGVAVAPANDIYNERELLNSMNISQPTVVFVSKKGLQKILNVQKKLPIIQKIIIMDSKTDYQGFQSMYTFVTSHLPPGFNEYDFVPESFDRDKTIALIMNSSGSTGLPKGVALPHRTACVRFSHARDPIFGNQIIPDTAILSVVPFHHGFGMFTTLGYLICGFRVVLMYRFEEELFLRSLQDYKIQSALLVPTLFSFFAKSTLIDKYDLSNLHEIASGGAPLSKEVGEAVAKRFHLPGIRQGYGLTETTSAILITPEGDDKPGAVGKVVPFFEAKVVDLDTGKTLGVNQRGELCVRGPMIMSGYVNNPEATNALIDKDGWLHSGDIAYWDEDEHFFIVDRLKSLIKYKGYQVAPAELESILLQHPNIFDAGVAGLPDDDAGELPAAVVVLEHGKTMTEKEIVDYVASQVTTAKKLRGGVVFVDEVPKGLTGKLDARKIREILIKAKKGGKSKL
Retinoic acid receptor RXR-alpha (Homo sapiens), sequence (P19793 whole entry, looked up): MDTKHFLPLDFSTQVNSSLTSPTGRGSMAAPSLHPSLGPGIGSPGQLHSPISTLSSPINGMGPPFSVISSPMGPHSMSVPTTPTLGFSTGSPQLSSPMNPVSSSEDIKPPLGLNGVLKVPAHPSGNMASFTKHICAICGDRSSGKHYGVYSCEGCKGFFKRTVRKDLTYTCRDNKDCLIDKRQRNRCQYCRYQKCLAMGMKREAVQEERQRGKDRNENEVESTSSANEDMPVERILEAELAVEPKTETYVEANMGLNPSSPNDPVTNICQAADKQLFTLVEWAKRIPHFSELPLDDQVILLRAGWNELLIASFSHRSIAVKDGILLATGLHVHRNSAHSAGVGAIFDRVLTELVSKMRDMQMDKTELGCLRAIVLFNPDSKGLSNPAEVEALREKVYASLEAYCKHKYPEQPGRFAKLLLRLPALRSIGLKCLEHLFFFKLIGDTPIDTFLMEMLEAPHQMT

Cc1cc(O)cc2c1O[C@](C)(CCC[C@H](C)CCC[C@H](C)CCCC(C)C)CC2
inactive: Potency [1] | Potency [2] | outcome [3] | Potency [4] | Potency [5] | Potency [6] | Potency [7] | Potency [8] | Potency [9] | Potency [10] | Potency [11] | Potency [12] | Potency [13] | outcome [14]

Cc1c(O)cccc1O
inactive: Potency [1] | Potency [2] | outcome [3] | Potency [4] | Potency [5] | Potency [6] | Potency [7] | Potency [8] | Potency [9] | Potency [10] | Potency [11] | Potency [13] | outcome [14]

CCCCCCCCS(=O)(=O)Cl
inactive: Potency [1] | Potency [2] | outcome [3] | Potency [4] | Potency [5] | Potency [6] | Potency [7] | Potency [8] | Potency [9] | Potency [10] | Potency [11] | Potency [12] | outcome [14]

CCCCOCCOCCOCCCC
inactive: Potency [1] | Potency [2] | outcome [3] | Potency [4] | Potency [5] | Potency [6] | Potency [7] | Potency [8] | Potency [9] | Potency [10] | Potency [12] | outcome [14]

ClC(Cl)(Br)Br
inactive: Potency [1] | Potency [2] | outcome [3] | Potency [4] | Potency [5] | Potency [6] | Potency [7] | Potency [8] | Potency [9] | Potency [10] | Potency [12] | outcome [14]

NS(=O)(=O)c1cc(C(=O)NN2C[C@H]3[C@H]4CCC(C4)[C@H]3C2)ccc1Cl
inactive: Potency [1] | Potency [2] | outcome [3] | Potency [4] | Potency [5] | Potency [6] | Potency [7] | Potency [8] | Potency [9] | Potency [10] | Potency [11] | Potency [13] | outcome [14]

CC(C)(CC(=O)O)C(=O)O
inactive: Potency [1] | Potency [2] | outcome [3] | Potency [4] | Potency [5] | Potency [6] | Potency [7] | Potency [8] | Potency [9] | Potency [10] | Potency [12] | outcome [14]

CCOC(C)(C)C
inactive: Potency [1] | Potency [2] | outcome [3] | Potency [4] | Potency [5] | Potency [6] | Potency [7] | Potency [8] | Potency [9] | Potency [10] | Potency [11] | outcome [14]

CCO[Si](CCC1CCC2OC2C1)(OCC)OCC (centres undefined)
inactive: Potency [1] | Potency [2] | outcome [3] | Potency [4] | Potency [5] | Potency [6] | Potency [7] | Potency [8] | Potency [9] | Potency [10] | Potency [12] | Potency [13] | outcome [14]

CCc1cccc2c(CCO)c[nH]c12
inactive: Potency [1] | Potency [2] | outcome [3] | Potency [4] | Potency [5] | Potency [6] | Potency [7] | Potency [8] | Potency [9] | Potency [10] | Potency [11] | Potency [12] | Potency [13] | outcome [14]

C=C(C)CS(=O)(=O)O
inactive: Potency [1] | Potency [2] | outcome [3] | Potency [4] | Potency [5] | Potency [6] | Potency [7] | Potency [8] | Potency [9] | Potency [10] | Potency [12] | Potency [13] | outcome [14]

CC(C)NCCCC1(C(N)=O)c2ccccc2-c2ccccc21
inactive: Potency [1] | Potency [2] | outcome [3] | Potency [4] | Potency [5] | Potency [7] | Potency [8] | Potency [9] | Potency [10] | Potency [11] | Potency [12] | Potency [13] | outcome [14]

COC(=O)CC(C)=O
inactive: Potency [1] | Potency [2] | outcome [3] | Potency [4] | Potency [5] | Potency [6] | Potency [7] | Potency [8] | Potency [9] | Potency [11] | Potency [12] | outcome [14]

C[N+](C)(C)CC(O)CC(=O)[O-] (centres undefined)
inactive: Potency [1] | Potency [2] | outcome [3] | Potency [4] | Potency [5] | Potency [6] | Potency [7] | Potency [8] | Potency [10] | Potency [12] | outcome [14]

COc1nc(N)nc2c1ncn2[C@@H]1O[C@H](CO)[C@@H](O)[C@@H]1O
inactive: Potency [1] | Potency [2] | outcome [3] | Potency [4] | Potency [5] | Potency [6] | Potency [7] | Potency [8] | Potency [11] | Potency [13] | outcome [14]

CN(C)CCCNCCCN(C)C
inactive: Potency [1] | Potency [2] | outcome [3] | Potency [4] | Potency [5] | Potency [6] | Potency [7] | Potency [8] | Potency [11] | Potency [13] | outcome [14]

CC(C)(C)NCCNC(C)(C)C
inactive: Potency [1] | Potency [2] | outcome [3] | Potency [4] | Potency [5] | Potency [6] | Potency [7] | Potency [8] | Potency [10] | Potency [11] | Potency [12] | Potency [13] | outcome [14]

NS(=O)(=O)c1ccc(C(=O)O)cc1
inactive: Potency [1] | Potency [2] | outcome [3] | Potency [4] | Potency [5] | Potency [6] | Potency [7] | Potency [8] | Potency [10] | Potency [11] | Potency [12] | outcome [14]

C=C1CC[C@H]2C[C@@H]1C2(C)C
inactive: Potency [1] | Potency [2] | outcome [3] | Potency [4] | Potency [5] | Potency [6] | Potency [7] | Potency [8] | Potency [12]

O=c1n(CCO)c(=O)n(CCO)c(=O)n1CCO
inactive: Potency [1] | Potency [2] | outcome [3] | Potency [4] | Potency [5] | Potency [6] | Potency [7] | Potency [8] | Potency [9] | Potency [11] | Potency [12]

O=C(O)CCCl
inactive: Potency [1] | Potency [2] | outcome [3] | Potency [4] | Potency [5] | Potency [6] | Potency [7] | Potency [8] | Potency [9] | Potency [11] | Potency [12] | Potency [13] | outcome [14]

CCc1nccnc1CC
inactive: Potency [1] | Potency [2] | activity change, negative = cytotoxicity [3] 1.72% [at 19 µM] | activity, negative = inhibition [4] 7.06% [at 19 µM] | Potency [5] | viability change, negative = cytotoxic [6] 6.79% [at 19 µM] | activity change, negative = inhibition [7] 1.9% [at 23.6 µM] | viability change, negative = cytotoxic [8] 4.25% [at 19 µM] | activation [11] -0.0673% [at 19 µM] | viability change, negative = cytotoxic [12] 1.05% [at 19 µM] | activity, negative = inhibition [13] 4.39% [at 19 µM] | activation [14] 1.3% [at 19 µM]

CCOC(=O)c1c(C)n(C)c2ccc(O)cc12
inactive: Potency [1] | Potency [2] | outcome [3] | Potency [4] | Potency [5] | Potency [6] | Potency [7] | Potency [8] | Potency [10] | Potency [13] | outcome [14]

O=C1OC(=O)C2CCCCC12 (centres undefined)
inactive: Potency [1] | Potency [2] | outcome [3] | Potency [4] | Potency [5] | Potency [6] | Potency [7] | Potency [8] | Potency [10] | Potency [11] | Potency [12] | Potency [13] | outcome [14]

CC(C)(C)c1nnc(NS(=O)(=O)c2ccccc2)s1
inactive: Potency [1] | Potency [2] | outcome [3] | Potency [4] | Potency [5] | Potency [6] | Potency [7] | Potency [8] | Potency [9] | Potency [11] | Potency [12] | Potency [13] | outcome [14]

CC(NC(CCc1ccccc1)C(=O)O)C(=O)N1C(=O)N(C)CC1C(=O)O (centres undefined)
inactive: Potency [1] | Potency [2] | outcome [3] | Potency [4] | Potency [5] | Potency [6] | Potency [7] | Potency [8] | Potency [11] | Potency [12] | outcome [14]

OCCOc1ccc(OCCO)cc1
inactive: Potency [1] | Potency [2] | outcome [3] | Potency [4] | Potency [5] | Potency [6] | Potency [7] | Potency [8] | Potency [9] | Potency [12] | Potency [13] | outcome [14]
